Screens (PubChem BioAssay)
DAX1 inh-1: inhibitors of DAX1 repression of SF-1 activated StAR promoter; HEK293T StAR-luciferase reporter, SF-1/DAX-1 repression relief; inhibition, % at 6.8 µM; 370,000 tested, 1.1% active; AID 652010;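 active = inhibition above the mean over all tested compounds plus 3 SD, cut at about 3.6% in these data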;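 note: 0% = DAX-1 cells with DMSO and 100% = cells lacking DAX-1 with DMSO; higher inhibition means more luminescence from relief of DAX-1 repression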
ssDAF-12 act: activators of S. stercoralis DAF-12 nuclear receptor; activation, % at 6.8 µM; HEK293 ssDAF-12/GRIP1 lit1-tk-luc reporter, luminescence; % of 3 µM dafachronic acid response; 370,000 tested, 1% active;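 active = activation above the mean over all tested compounds plus 3 SD, cut at about 0.9% in these data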;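 note: 0% = DMSO-only wells and 100% = 3 µM delta7-dafachronic acid wells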
hcDAF-12 act: H. contortus DAF-12 activation, primary screen | HEK293 hcDAF-12 lit1-tk-luc reporter, luminescence; 0% DMSO, 100% Δ7-dafachronic acid | activation, % at 6.8 µM | 370,000 tested, 1.4% active | AID 652067;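 active = activation above the mean of all tested compounds plus 3 SD, cut at about 5.5% in these data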;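 note: 100% = response to 3 µM Δ7-dafachronic acid high control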
DAX1 inh-2: inhibits human nuclear receptor DAX1 | P51843 | HEK293 Gal4-DAX1 luciferase reporter, luminescence | inhibition, % at 6.75 µM | 340,000 tested, 0.99% active;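 active = inhibition above the mean over all tested compounds plus 3 SD, cut at about 4.2% in these data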;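 note: 0% = DAX1-transfected cells with DMSO and 100% = empty-vector control cells with DMSO; inhibition shows as a rise in luminescence from relieved DAX1 repression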
AHR act: activators of human aryl hydrocarbon receptor. P35869. AHR-responsive luciferase reporter cells, luminescence. activation, % at 5 µM. 320,000 tested, 2.5% active. AID 2796; in the data active = activation above about 47%;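 note: 0% = vehicle wells and 100% = reference agonist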
hgDAF12 agonist: hgDAF-12 agonism, primary luciferase screen; activation, % at 6.8 µM; AID 687014; HEK293 GAL4-hgDAF12 UAS-luciferase reporter, agonist luminescence; normalized to butyrate control; 370,000 tested, 1.8% active;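 active = activation above a cutoff set at the mean of all screened compounds plus 3 SD, cut at about 10% in these data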;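 note: 0% = DMSO wells and 100% = sodium butyrate wells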
DAX1 inh confirm: confirmation of human DAX1 (NR0B1) inhibitors | shares compounds with DAX1 inh-1 | HEK293T StAR-promoter luciferase reporter, SF-1/DAX-1 repression | inhibition, % at 6.8 µM | 2,400 tested, 87% active;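 active = inhibition above the average of every tested compound plus 3 SD, cut at about 3.8% in these data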;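 note: 0% = DAX-1 cells with DMSO and 100% = no DAX-1 control cells with DMSO; active compounds raise luminescence by relieving repression of the StAR reporter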
Target sequence (P51843 whole entry, looked up): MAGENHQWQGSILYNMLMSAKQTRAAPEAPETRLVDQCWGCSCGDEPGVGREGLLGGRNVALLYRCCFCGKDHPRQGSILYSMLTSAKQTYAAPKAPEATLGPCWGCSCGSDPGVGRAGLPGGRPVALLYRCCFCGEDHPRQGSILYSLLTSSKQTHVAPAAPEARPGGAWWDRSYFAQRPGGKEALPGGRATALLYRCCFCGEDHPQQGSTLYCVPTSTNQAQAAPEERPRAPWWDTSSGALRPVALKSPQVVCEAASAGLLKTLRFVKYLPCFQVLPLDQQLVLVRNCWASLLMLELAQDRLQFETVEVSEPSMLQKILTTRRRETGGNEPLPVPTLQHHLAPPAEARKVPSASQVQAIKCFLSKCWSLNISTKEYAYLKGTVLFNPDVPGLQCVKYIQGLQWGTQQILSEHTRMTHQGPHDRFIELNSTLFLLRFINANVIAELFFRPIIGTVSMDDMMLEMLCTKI
SF1 AF2mut Luc: counter-screen for DAX1 inhibitors: nonselective inhibitors with SF-1 AF2 mutant | AID 652136 | inhibition, % at 6.8 µM | shares compounds with DAX1 inh-1 | HEK293 StAR-luciferase, luminescence | 2,400 tested, 78% active;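 active = inhibition above the mean of all tested compounds plus 3 SD, cut at about 3% in these data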;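 note: 0% = DAX-1 transfected cells with DMSO and 100% = cells without DAX-1 with DMSO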
LXR ag: LXR-beta agonism as hcDAF-12 counter-screen; shares compounds with hcDAF-12 act; HEK293 Gal4-LXR tk-luc reporter, luminescence, 24 h; normalized: DMSO 0%, positive control 100%; activation, % at 6.8 µM; 3,400 tested, under 10 active;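 active = mean percent activation of the reporter above a cutoff set as the average over tested compounds plus their standard deviation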
hcDAF12 conf: confirmation of H. contortus DAF-12 agonists | 3,400 tested, 61% active | HEK293 hcDAF-12 lit1-tk-luc reporter, luminescence; % of Δ7-dafachronic acid response | shares compounds with hcDAF-12 act | activation, % at 6.8 µM;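 active = mean activation across triplicate tests above the threshold derived from the earlier primary screen, cut at about 5.5% in these data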;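 note: 0% = DMSO only wells and 100% = 3 µM Δ7-dafachronic acid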
hgDAF12 conf: hgDAF-12 agonism, confirmation assay. HEK293 GAL4-hgDAF12 luciferase reporter, agonist mode; percent of butyrate response. AID 743050. shares compounds with hgDAF12 agonist. activation, % at 6.8 µM. 3,300 tested, 80% active;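 active = mean activation over triplicate wells above the hit cutoff derived from the earlier primary screen, cut at about 11% in these data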;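 note: 0% = DMSO low control and 100% = 2 mM sodium butyrate high control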
LXRb DAF12 ctr: activates human LXR-beta, counter-screen for DAF-12 agonists; shares compounds with hgDAF12 agonist; HEK293 Gal4-LXR luciferase reporter, 24 h; activation, % at 6.8 µM; 3,300 tested, under 10 active;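 active = mean activation of the triplicate above a set limit carried over from the primary screen, none filed active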
Numbers without * were called inactive. The list is not random: actives were taken first. Their share in the collection is about 5.7%.

Screening CC(=O)c1cccc(NC(=O)c2cnn3ccccc23)c1 returned DAX1 inh-1 5.6*, ssDAF-12 act -1, hcDAF-12 act 5.8*, DAX1 inh-2 1, AHR act 14, hgDAF12 agonist 14*, DAX1 inh confirm 6.5*, SF1 AF2mut Luc 5.2*, hgDAF12 conf 12* and LXRb DAF12 ctr 1.
For COc1ccc(-c2cc3ncc(-c4ccccc4)c(N)n3n2)cc1 the results were DAX1 inh-1 6.5*, ssDAF-12 act -1, hcDAF-12 act 1, DAX1 inh-2 1, hgDAF12 agonist 25*, DAX1 inh confirm 15*, SF1 AF2mut Luc 7.0*, hgDAF12 conf 16* and LXRb DAF12 ctr 1.
`COc1ccc(-c2ccc3ccccc3n2)cc1` gave DAX1 inh-1 12*, ssDAF-12 act 1, hcDAF-12 act 9.6*, DAX1 inh-2 -1, AHR act 23, hgDAF12 agonist 24*, DAX1 inh confirm 20*, SF1 AF2mut Luc 8.7*, LXR ag 2, hcDAF12 conf 11*, hgDAF12 conf 17* and LXRb DAF12 ctr 1.
Screening O=C(NCc1ccccc1)c1onc(CS(=O)(=O)c2ccccn2)c1C(=O)NCc1ccccc1 returned DAX1 inh-1 0, ssDAF-12 act -2, hcDAF-12 act -1, DAX1 inh-2 2, AHR act -1 and hgDAF12 agonist -2.
Screening Cc1cccc(NC(=O)c2ccc(OC3CSC3)cc2)c1 returned DAX1 inh-1 4.8*, ssDAF-12 act 0, hcDAF-12 act 3, DAX1 inh-2 1, AHR act 2, hgDAF12 agonist 16*, DAX1 inh confirm 7.8*, SF1 AF2mut Luc 4.0*, hgDAF12 conf 16* and LXRb DAF12 ctr 1.
Screening Oc1ccccc1-c1cc(-c2ccc3c(c2)OCCO3)n[nH]1 returned DAX1 inh-1 5.9*, ssDAF-12 act 1.0*, hcDAF-12 act 8.9*, DAX1 inh-2 1, AHR act 7, hgDAF12 agonist 13*, DAX1 inh confirm 6.0*, SF1 AF2mut Luc 2, LXR ag 2, hcDAF12 conf 12*, hgDAF12 conf 24* and LXRb DAF12 ctr 1.
O=C(C=NNc1ccccc1)c1ccccc1 was read as DAX1 inh-1 7.3*, ssDAF-12 act 1.8*, hcDAF-12 act 12*, DAX1 inh-2 4.5*, hgDAF12 agonist 29*, DAX1 inh confirm 17*, SF1 AF2mut Luc 9.1*, LXR ag 2, hcDAF12 conf 12*, hgDAF12 conf 24* and LXRb DAF12 ctr 1.
For Cc1ccc(-c2nc3ccc(C)cn3c2CC2CCCCC2)cc1 the results were DAX1 inh-1 7.2*, ssDAF-12 act 2.2*, hcDAF-12 act 10*, hgDAF12 agonist 21*, DAX1 inh confirm 3.8*, SF1 AF2mut Luc 3.2*, LXR ag 1, hcDAF12 conf 9.1*, hgDAF12 conf 11* and LXRb DAF12 ctr 0.
For Fc1cccc(Cc2c(-c3ccc(Cl)cc3)nc3ccc(Br)cn23)c1 the results were DAX1 inh-1 4.7*, ssDAF-12 act -1, hcDAF-12 act 4, hgDAF12 agonist 18*, DAX1 inh confirm 2, SF1 AF2mut Luc 1, hgDAF12 conf 1 and LXRb DAF12 ctr 0.
For COc1ccc(CCNc2nc(C)nc3c2nnn3Cc2ccccc2)cc1OC the results were DAX1 inh-1 -1, ssDAF-12 act -1, hcDAF-12 act 0, DAX1 inh-2 0, AHR act 4 and hgDAF12 agonist 0.
CCOC(=O)C1CCCN(C(=O)c2csc(-c3ccc4c(c3)CCO4)n2)C1 (stereo not drawn) was read as DAX1 inh-1 1, ssDAF-12 act -1, hcDAF-12 act -2, DAX1 inh-2 2, AHR act 9 and hgDAF12 agonist 0.
`CCC(=O)Nc1sc(C(=O)Nc2ccccc2F)c(C)c1C(=O)OC` gave DAX1 inh-1 5.9*, ssDAF-12 act 0, hcDAF-12 act 4, DAX1 inh-2 0, AHR act -1, hgDAF12 agonist 13*, DAX1 inh confirm 13* and SF1 AF2mut Luc 6.3*.
`COc1ccc(CCC2=NCCN2C(CC(C)C)c2nc3ccccc3[nH]2)cc1` (stereo not drawn) gave DAX1 inh-1 0, ssDAF-12 act -1, hcDAF-12 act -1 and hgDAF12 agonist 3.
Cc1cc2nc(-c3ccc[nH]c3=O)n(Cc3ccc(F)cc3)c2cc1C was read as DAX1 inh-1 0, ssDAF-12 act -1, hcDAF-12 act 0, DAX1 inh-2 1, AHR act 2 and hgDAF12 agonist 1.
Screening Cc1noc(C)c1-c1ccc(C(=O)NCc2ccco2)c2occc12 returned DAX1 inh-1 2, ssDAF-12 act 0, hcDAF-12 act 0 and hgDAF12 agonist -1.
`Cn1c(NCc2ccccc2O)nc2ccccc21` gave DAX1 inh-1 2, ssDAF-12 act 0, hcDAF-12 act 2, DAX1 inh-2 2, AHR act -1 and hgDAF12 agonist 9.
COC(=O)[C@]12C[C@H](CC(=O)NCc3cccs3)C(=O)N(Cc3ccccc3)C1=C[C@H](C1CCCC1)O[C@@H]2C was read as DAX1 inh-1 1, ssDAF-12 act -1, hcDAF-12 act 0 and hgDAF12 agonist 0.
`O=C(Cn1nnc(-c2ccccc2NC(=O)c2ccccc2F)n1)NCc1ccco1` gave DAX1 inh-1 0, ssDAF-12 act -1, hcDAF-12 act -1, DAX1 inh-2 0, AHR act 0 and hgDAF12 agonist 1.
